According to ChEMBL document CHEMBL2218924, “A broad activity screen in support of a chemogenomic map for kinase signalling research and drug discovery” (Biochem J, 2013):

What follows are molecules tested against Death-associated protein kinase 1 (Homo sapiens) (UniProt P53355). Settings: at 1 µM.
Sequence of Death-associated protein kinase 1 (Homo sapiens) (P53355 whole entry, looked up): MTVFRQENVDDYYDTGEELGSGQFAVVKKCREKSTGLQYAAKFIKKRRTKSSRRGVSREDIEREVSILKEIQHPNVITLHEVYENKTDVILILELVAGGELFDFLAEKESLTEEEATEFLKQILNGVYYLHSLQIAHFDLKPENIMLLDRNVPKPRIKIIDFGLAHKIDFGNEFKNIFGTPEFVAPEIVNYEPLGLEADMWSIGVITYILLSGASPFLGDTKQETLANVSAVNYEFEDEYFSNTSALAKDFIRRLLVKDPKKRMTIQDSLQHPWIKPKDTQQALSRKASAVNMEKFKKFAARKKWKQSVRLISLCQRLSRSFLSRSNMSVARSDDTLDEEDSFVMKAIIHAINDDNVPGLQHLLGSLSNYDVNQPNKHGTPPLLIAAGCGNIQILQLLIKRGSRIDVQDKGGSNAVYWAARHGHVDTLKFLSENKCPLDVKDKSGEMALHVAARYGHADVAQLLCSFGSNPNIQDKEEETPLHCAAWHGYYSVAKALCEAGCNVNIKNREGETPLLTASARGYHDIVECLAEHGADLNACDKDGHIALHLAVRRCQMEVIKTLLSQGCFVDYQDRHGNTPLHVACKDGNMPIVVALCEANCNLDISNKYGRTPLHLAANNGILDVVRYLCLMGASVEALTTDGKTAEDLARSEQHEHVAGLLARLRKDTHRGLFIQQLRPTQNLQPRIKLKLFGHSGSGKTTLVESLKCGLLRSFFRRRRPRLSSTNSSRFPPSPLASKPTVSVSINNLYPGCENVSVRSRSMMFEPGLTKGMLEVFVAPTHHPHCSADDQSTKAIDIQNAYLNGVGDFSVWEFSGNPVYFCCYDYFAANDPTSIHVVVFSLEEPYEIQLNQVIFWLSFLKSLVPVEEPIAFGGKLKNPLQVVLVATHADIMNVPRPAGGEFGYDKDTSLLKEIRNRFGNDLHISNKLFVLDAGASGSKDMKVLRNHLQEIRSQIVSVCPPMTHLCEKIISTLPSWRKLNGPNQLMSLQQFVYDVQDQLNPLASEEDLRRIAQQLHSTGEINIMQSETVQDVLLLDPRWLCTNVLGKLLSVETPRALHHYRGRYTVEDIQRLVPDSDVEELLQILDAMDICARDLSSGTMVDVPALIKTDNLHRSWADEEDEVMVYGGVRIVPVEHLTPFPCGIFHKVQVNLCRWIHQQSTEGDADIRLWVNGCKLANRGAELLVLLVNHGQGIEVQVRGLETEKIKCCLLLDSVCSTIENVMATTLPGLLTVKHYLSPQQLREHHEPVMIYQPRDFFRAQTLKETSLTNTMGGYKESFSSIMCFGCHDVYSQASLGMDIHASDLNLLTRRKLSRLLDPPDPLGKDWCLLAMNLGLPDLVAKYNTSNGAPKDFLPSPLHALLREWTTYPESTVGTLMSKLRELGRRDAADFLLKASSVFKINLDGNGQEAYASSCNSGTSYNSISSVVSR

SMILES | residual activity [%]
CCCC(=O)Oc1ccc2[nH]c(C(=O)c3cc4ccccc4[nH]3)cc2c1 | 83
COc1ccc(C(=O)Nc2sc3c(c2C(N)=O)CCCC3)cc1OC | 93
O=c1cc(-c2cccc3c2Sc2ccccc2S3)oc(N2CCOCC2)c1 | 91
c1ccc2c(-c3ccncc3)c[nH]c2c1 | 85
O=c1cc(N2CCOCC2)oc2c1ccc1ccccc12 | 90
O=c1c2ccccc2[nH]c(=S)n1CCN1CCC(=C(c2ccc(F)cc2)c2ccc(F)cc2)CC1 | 106
N#CC(C#N)=C(N)/C(C#N)=C/c1ccc(O)cc1 | 85
NC(=O)Nc1sc(-c2ccc(F)cc2)cc1C(N)=O | 83
O=C(Nc1cccc(Nc2cc(Nc3cccc(C(F)(F)F)c3)ncn2)c1)C1CC1 | 109
COc1ccc(CNc2nc(N(CCO)CCO)nc3c2ncn3C(C)C)cc1 | 93
CN(C)c1ccc(/C=C2\C(=O)Nc3ccccc32)cc1 | 102
Cc1cc2ncc(-c3ccccc3)nc2cc1C | 92
Nc1ncnc2c1cnn2-c1ccccc1 | 84
Cn1nc2c3c(cccc31)C(=O)c1ccccc1-2 | 85
CCOC(=O)c1c(C)[nH]c(/C=C2\C(=O)Nc3ccccc32)c1C | 83
COc1ccc(OC)c2c(=S)c3ccccc3[nH]c12 | 95
Nc1n[nH]c2nnc(-c3c(-c4ccccc4)nn4ccccc34)cc12 | 83
N#C/C(=C(\N)Sc1ccc(N)cc1)c1ccccc1C(F)(F)F | 84
O=C1Nc2ccccc2/C1=C1/Nc2ccccc2/C1=N\OCCC(O)CO (stereo not given) | 81
Nc1ncnc2[nH]nc(Nc3ccc(F)cc3)c12 | 102
CC(C)n1cnc2c(NCc3ccccc3)nc(NCCCO)nc21 | 83
O=C(Nc1cccc(Nc2nccc(Nc3cccc(C(F)(F)F)c3)n2)c1)C1CC1 | 98
O=C1c2ccccc2-[n+]2ccc3c([nH]c4ccccc43)c21 | 86
COc1cc2ncnc(Nc3ccc(NC(=O)c4ccccc4)cc3)c2cc1OC | 95
N#Cc1c(NC(=O)c2cccc3ccccc23)sc2c1CCCC2 | 93
CN(C)S(=O)(=O)c1ccc2c(c1)/C(=C/c1cc3c([nH]1)CCCC3)C(=O)N2 | 90
CO[C@H]1[C@@H](OC)C[C@H](C)[C@@H](OC)C2=CC(=O)C=C(NC(=O)/C(C)=C/C=C/[C@H](OC)[C@@H](OC(N)=O)/C(C)=C/[C@@H]1C)C2=O | 96
Cc1nc(-c2ccccc2)c(-c2ccncc2)o1 | 81
CCC(=O)Nc1ccc2ncnc(Nc3cccc(Br)c3)c2c1 | 80
Cn1c2ccccc2c2c3c(c4c5ccccc5n(CCC#N)c4c21)CNC3=O | 101
